Source: PubChem
An excerpt weighted towards active compounds, which were near 2.4% of everything screened.
D2 ag-1 = human D2 receptor agonism in beta-arrestin assay | DiscoveRx PathHunter D2 beta-arrestin, luminescence, 90 min; 100% = 57 uM dopamine signal | activation, % (no concentration beside the values) | AID 624465 | actives 0.084% (n = 360,000) | P14416; in the data active = activation above about 40%; inconclusive = between about 15% and that limit
Target sequence (P14416 whole entry, looked up): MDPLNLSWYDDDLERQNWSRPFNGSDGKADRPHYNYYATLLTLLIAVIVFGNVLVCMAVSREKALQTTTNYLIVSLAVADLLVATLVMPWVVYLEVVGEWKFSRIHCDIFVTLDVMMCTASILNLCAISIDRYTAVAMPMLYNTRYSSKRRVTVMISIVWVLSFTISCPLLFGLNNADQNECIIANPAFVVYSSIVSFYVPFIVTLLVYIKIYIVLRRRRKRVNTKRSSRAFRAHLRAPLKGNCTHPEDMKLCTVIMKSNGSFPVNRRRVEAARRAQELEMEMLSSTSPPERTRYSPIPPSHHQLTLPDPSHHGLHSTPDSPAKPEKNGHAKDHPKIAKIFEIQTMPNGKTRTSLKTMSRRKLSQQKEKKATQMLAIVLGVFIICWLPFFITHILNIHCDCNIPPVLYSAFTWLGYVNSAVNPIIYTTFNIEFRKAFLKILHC
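DiscoveRx PathHunter D2 beta-arrestin cells (2,100/well) attached overnight, then compound-stimulated 90 min at 37 C in HBSS/10 mM HEPES/0.1% Tween-20 buffer; beta-galactosidase complementation read by luminescence after 1 h at ambient temperature. Dopamine 57 uM final (EC100) as control.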
D2 ag-2 = activates the human D2 dopamine receptor; P14416; HEK293 T-REx D2 cells, calcium flux agonist mode; activation, % at 2 µM; actives 0.53% (n = 340,000);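 active = activation over 3 SD above normal in the single-dose calcium agonist read, cut at about 30% in these data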; note: 0% is about no effect
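Calcium-flux readout, 1 cycle/sec over 180 s following compound pin transfer, in inducible HEK293 Trex D2 cells (force-coupled); dopamine controls included. Positive calcium responses during this window marked compounds as potential agonists.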
D2 PAM-1 = human D2 receptor positive allosteric modulation; DiscoveRx D2 beta-arrestin cells, luminescence, 90 min; 100% = 57 uM dopamine signal; potentiation, % (test concentration not listed); actives 0.23% (n = 360,000); in the data active = potentiation above about 50%; inconclusive = mostly about 30% to 49%
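PathHunter D2 cells, attached overnight at 37 deg C, received compound in DMSO plus dopamine at EC20 (50 nM final) for 90 min at 37 deg C. Beta-arrestin recruitment was read as luminescence after 1 h with detection reagent at ambient temperature.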
D2 antag = D2 dopamine receptor (human) antagonism | P14416 | HEK293 TREx D2 cells, calcium flux, dopamine EC80 | inhibition, % at 10 µM | actives 2% (n = 340,000) | AID 485344; in the data active = inhibition above about 30%; inactive = below that, where a call was filed; note: 0% is about no effect
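Calcium flux kinetic readout in an inducible HEK293 TREx D2 line plated overnight at 30 C. After 180 s compound exposure, an EC80 dopamine challenge follows with another 180 s kinetic read to detect antagonism.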
D2 PAM-2 = positively modulates the human D2 dopamine receptor allosterically. potentiation, % at 10 µM. actives 0.34% (n = 340,000). P14416. HEK293 T-REx D2, calcium flux, EC20 dopamine potentiation;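 active = potentiation over 3 SD above the plate norm, cut at about 30% in these data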; note: 0% is about no effect
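Potentiation of an EC20 dopamine calcium response is measured in a force-coupled, tetracycline-inducible Hek293 Trex D2 line. Compound-only kinetic reads over 180 s flag agonists before dopamine addition.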
* marks the source's active call; other numbers are inactive results; u = inconclusive; x = not tested or not shown; ! = not confirmed by another sample.

SMILES	D2 ag-1	D2 ag-2	D2 PAM-1	D2 antag	D2 PAM-2
O=C(c1ccc(Cl)cc1)n1nc(-c2ccco2)nc1NCc1cccs1	x	-1	x	x	8
CCc1cccc(-n2c(=O)c3cccnc3n2CC(=O)Nc2c(C)cc(C)cc2C)c1	x	0	x	x	-7
COc1cc(C(CC(=O)N2CCCC2)c2c(OC)cc(OC)c3ccc(=O)oc23)cc(OC)c1OC (stereo unspecified)	0	0	-9	-1	11
CCOC(=O)C1CN(S(C)(=O)=O)c2cc(CC(=O)OC)ccc2O1 (stereo unspecified)	9	-2	-4	-8	9
CCOC(=O)c1cnc(-n2nc(C)cc2C)nc1Nc1ccccc1OC	x	0	x	6	9
Cn1c(CCN2CCOCC2)nc2cc(NS(=O)(=O)c3ccccc3)ccc21	-2	0	-5	-3	24
COCCCN1C(=O)C(CC(=O)NCc2cccs2)CC(C(=O)N(C(C)C)C(C)C)=C1C (stereo unspecified)	-3	x	-4	x	x
CCSC1=NC2(CCN(C(=O)NC3CCCCC3)CC2)N=C1c1ccc(OC)cc1	x	0	x	x	-4
NS(=O)(=O)c1ccc(N2CCN(C(=O)C3COc4ccccc4O3)CC2)nc1 (stereo unspecified)	-1	-1	7	35*	1
CCC1CCc2sc(C(=O)O)cc2C1 (stereo unspecified)	-1	0	-3	-15	7
CCOc1ccc(N2C(=O)S/C(=C\c3ccc(O)c(OC)c3)C2=O)cc1	-6	3	-14	-16	15
CS(=O)(=O)c1ccc2nc(NC(=O)CN3CCN(Cc4ccccc4)CC3)sc2c1	-1	0	-15	45*	-3
Cc1ccc(-n2c3c(cc(C(=O)Nc4ccccc4C(N)=O)c2=O)C(=O)CC(C)(C)C3)cc1	x	x	x	x	-3
COCCCn1c(SCc2nnc(-c3ccccc3)o2)nc2sc3c(c2c1=O)CCC3	-1	1	1	-3	33*
CN1C(=O)c2oc3ccccc3c(=O)c2C1c1ccccn1 (stereo unspecified)	1	0	-2	4	32*
O=[N+]([O-])c1cc(-n2cnnn2)ccc1N1CCC(Cc2ccccc2)CC1	2	0	9	32*	-12
Cc1ccc(S(=O)(=O)N/N=C\c2cccnc2)cc1	4	0	-14	35*	-1
Cc1nc(N2CCOCC2)c(C#N)c2c1COC(C)(C)C2	-4	0	2	-6	33*
Fc1ccccc1/C=N/n1cc(-c2ccccc2)[nH]c1=S	-7	0	-21	38*	5
O=c1cc(-c2ccccc2)n2c(SCc3ccc(Br)cc3)nnc2[nH]1	x	0	x	x	6
CC1CC(C)(C)CC2(C1)NC(=O)N(CC(=O)N(C)Cc1nc3ccccc3c(=O)[nH]1)C2=O (stereo unspecified)	-4	0	-21	2	2
Cc1cc(C)n2nc(CNS(=O)(=O)c3ccccc3)nc2n1	x	-1	x	x	1
Cc1ccccc1CC(=O)Nc1ccc2c(c1)c(=O)n(C)n2-c1ccccc1F	-2	x	-9	x	x
C/C(=N\Nc1ccc(Cl)c(C(=O)O)c1)c1ccc(Br)s1	2	-2	-4	47*	1
COc1cc(/C=C2/C(=O)CNC2=O)ccc1O	-1	37*	-1	3	-18
SMILES	D2 ag-1	D2 ag-2	D2 PAM-1	D2 antag	D2 PAM-2
Cn1nc(C(C)(C)C)cc1C(=O)N1CCCC(C)(C(=O)NS(=O)(=O)C2CC2)C1 (stereo unspecified)	2	x	-2	x	x
CC(C)c1nnc(NC(=O)CS(=O)(=O)Cc2ccccc2)s1	5	0	4	55*	4
O=C(NCc1ccc(F)cc1)c1cc2sccc2n1Cc1ccc(F)cc1	x	1	x	-5	31*
O=C(OCc1ccccc1)C1CCN(S(=O)(=O)c2cccs2)CC1	-3	x	-6	x	x
O=C(NCc1ccc2c(c1)OCO2)C1CCC(CNS(=O)(=O)c2cccc3nsnc23)CC1 (stereo unspecified)	-5	-1	1	35*	-1
Clc1ccc(CN2CCC(Cc3ccccc3)CC2)cc1	-1	-1	-41	48*	-33
Cc1cccc(NC(=O)Cn2nnc(C(=O)NCc3ccco3)c2N)c1	-4	2	-4	34*	-6
CCOC(=O)N1CCC(NC(=O)c2ccccc2C(=O)O)CC1	-1	0	0	-6	-1
C=CCOc1ccccc1CN(C(=O)CCl)c1ccc2c(c1)OCO2	-4	0	-3	33*	5
CCOc1ccc(-c2nnc(SCC(=O)NCc3ccccc3Cl)o2)cc1	x	-1	x	x	2
CC1(C(=O)NCCC(F)(F)F)Cc2c(-c3cccc(C(N)=O)c3)ccnc2O1 (stereo unspecified)	9	x	-16	x	x
Cc1ccc(S(=O)(=O)N2[C@@H](c3ccc(Cl)cc3)C(C(=O)O)=CC[C@H]2c2ccc(C(C)C)cc2)cc1	2	0	-4	39*	-25
CN1CCN(S(=O)(=O)c2cc([N+](=O)[O-])ccc2Cl)CC1	4	0	28	3	1
Clc1ccc(-c2c[n+](Cc3ccc(Cl)c(Cl)c3)c3n2CCC3)cc1	x	-1	x	41*	-20
NC(=O)C1=C[C@H](c2ccc3c(c2)OCO3)C[C@H](OCc2ccc(CO)cc2)O1	1	0	-8	33*	-7
Cc1noc(/C=C/N(C)C)c1S(=O)(=O)N1CCC(C(=O)NC(C)(C)C)CC1	0	-1	0	31*	-4
O=C1/C(=C/c2ccc(Cl)cc2)SC(=S)N1CCC(=O)N1CCCCC1CCO (stereo unspecified)	4	0	-12	31*	8
Cc1ccc(C(=O)NCc2ccccc2F)cc1S(=O)(=O)N1CCCC1	2	1	-10	-30	12
CCc1ccc(N2CC(C(=O)OCc3csc(CC(=O)Nc4ccccc4C)n3)CC2=O)cc1 (stereo unspecified)	-4	1	-3	-5	56*
Nc1cccc(C(=O)OCC(=O)Nc2cccc3c2C(=O)c2ccccc2C3=O)c1	u	1	60*	-2	0
COc1cc(Cl)c(C)cc1NC(=O)CC(c1ccc(F)cc1)N1Cc2ccccc2C1=O (stereo unspecified)	x	-1	x	x	4
Cc1nn(C)c2ncc(C(=O)c3ccccc3O)cc12	-1	0	5	48*	13
COc1ccc(NC2=CC(=O)CC(c3ccccc3)C2)c(OC)c1 (stereo unspecified)	-1	-1	-3	31*	-5
COc1ccccc1NS(=O)(=O)c1cccc2cccnc12	-7	0	-7	31*	6
CC(C)Oc1ccc(CN2CCC2(C)C(=O)Nc2cccc3cccnc23)cc1 (stereo unspecified)	-4	x	-17	x	x
COc1cc(/C=C/C(=O)CC(=O)/C=C/c2ccc(O)c(OC)c2)ccc1O	4	53*	-10	27	-13
COc1cc2nc(CN3CCN(S(=O)(=O)c4ccc(C)c(C)c4)CC3)[nH]c(=O)c2cc1OC	5	0	-3	-10	32*
